Compounds with a hit are over-represented: about 2.4% of the library has one in this group of screens.
UHRF1 MBD2 ctr = human UHRF1 methylated DNA binding inhibitors. AID 687016. inhibition, % at 4.4 µM. actives 0.75% (n = 370,000). UHRF1 binding to methylated oligo, TR-FRET. Q96T88; in the data active means inhibition above about 21%;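 further: UHRF1 SRA domain binding a hemimethylated CpG hairpin DNA probe; 0% = median of test compound wells and 100% = reference inhibitor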
MBD2 inh = MBD2-methylated oligo binding inhibition; AID 686964; Q9UBB5; TR-FRET, MBD2 binding to methylated oligonucleotide; actives 0.31% (n = 370,000); inhibition, % at 4.4 µM; in the data active means inhibition above about 13%
LEDGF integ inh = blocks HIV-1 LEDGF/p75-dependent DNA integration. actives 0.64% (n = 370,000). TR-FRET IN-LEDGF/p75 DNA integration, Eu/Cy5. AID 743269. inhibition, % at 3.7 µM;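 active means inhibition above the screen-wide mean plus 3 SD, cut at about 13% in these data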;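 further: signal is the Cy5 over europium emission ratio at 671 and 618 nm; 0% = plate median of compound wells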
PLCg1 inh = inhibitors of human phospholipase C gamma1 | P19174 | inhibition, % at 12.2 µM | purified PLC-gamma1, fluorogenic substrate, fluorescence | actives 0.84% (n = 370,000); in the data active means inhibition above about 9.5%
Target sequence (P19174 whole entry, looked up): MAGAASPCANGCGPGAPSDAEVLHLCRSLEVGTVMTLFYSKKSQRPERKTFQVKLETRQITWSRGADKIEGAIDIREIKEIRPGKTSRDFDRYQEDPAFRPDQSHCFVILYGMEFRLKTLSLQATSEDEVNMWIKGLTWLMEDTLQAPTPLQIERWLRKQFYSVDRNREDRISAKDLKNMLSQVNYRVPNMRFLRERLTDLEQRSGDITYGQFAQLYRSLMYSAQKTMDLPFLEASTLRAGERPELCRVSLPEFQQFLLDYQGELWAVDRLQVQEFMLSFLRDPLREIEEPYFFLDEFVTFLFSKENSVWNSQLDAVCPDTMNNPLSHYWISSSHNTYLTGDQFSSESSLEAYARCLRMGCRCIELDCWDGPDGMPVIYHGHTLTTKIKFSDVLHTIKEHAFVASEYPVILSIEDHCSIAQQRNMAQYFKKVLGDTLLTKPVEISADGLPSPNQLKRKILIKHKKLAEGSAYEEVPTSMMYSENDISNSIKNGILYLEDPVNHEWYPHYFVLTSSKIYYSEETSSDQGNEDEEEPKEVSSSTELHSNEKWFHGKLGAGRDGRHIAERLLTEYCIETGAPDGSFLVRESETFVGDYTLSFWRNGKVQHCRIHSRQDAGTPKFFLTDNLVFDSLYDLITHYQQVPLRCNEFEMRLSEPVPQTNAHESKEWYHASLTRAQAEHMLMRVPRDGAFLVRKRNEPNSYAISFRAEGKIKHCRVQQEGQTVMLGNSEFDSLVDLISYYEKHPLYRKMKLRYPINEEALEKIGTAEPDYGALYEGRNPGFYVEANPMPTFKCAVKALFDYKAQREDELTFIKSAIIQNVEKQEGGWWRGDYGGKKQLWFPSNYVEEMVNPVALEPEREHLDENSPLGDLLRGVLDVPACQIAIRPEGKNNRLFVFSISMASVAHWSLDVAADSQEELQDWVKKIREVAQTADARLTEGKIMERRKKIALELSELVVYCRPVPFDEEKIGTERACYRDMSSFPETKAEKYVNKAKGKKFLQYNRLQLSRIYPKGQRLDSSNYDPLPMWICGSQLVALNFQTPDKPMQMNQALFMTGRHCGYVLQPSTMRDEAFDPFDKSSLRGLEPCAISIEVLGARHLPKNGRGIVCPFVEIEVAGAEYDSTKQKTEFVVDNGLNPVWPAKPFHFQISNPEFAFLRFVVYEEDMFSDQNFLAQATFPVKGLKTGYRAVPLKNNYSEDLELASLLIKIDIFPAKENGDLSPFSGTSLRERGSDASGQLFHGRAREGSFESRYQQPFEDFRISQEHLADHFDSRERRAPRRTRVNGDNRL
PLC-beta3 inh = blocks human PLC-beta3 enzyme activity. Q01970. Purified PLC-beta3, fluorogenic substrate, fluorescence. inhibition, % at 12.2 µM. actives 0.18% (n = 370,000). AID 720704; in the data active means inhibition above about 11%;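 further: 0% = median of compound wells on plate and 100% = full blocker control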
IN multimer act = activates HIV-1 integrase multimerization in LEDGF counter-screen; shares compounds with LEDGF integ inh; TR-FRET HIV-1 integrase multimerization, biochemical; activation, % at 7.7 µM; actives 17% (n = 2,000); in the data active means activation above about 8.9%
TRFRET interf = counter-screen for LEDGF/p75 integration inhibitors: TR-FRET optical interference; shares compounds with LEDGF integ inh; TR-FRET optical interference counterscreen, HIV-1 IN multimerization; inhibition, % at 7.7 µM; 2,000 tested, under 10 active;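 active means inhibition above the mean over all tested compounds plus 3 SD, which no compound reached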;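 further: 0% = integrase with antibodies and DMSO and 100% = antibodies without integrase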
IN-LEDGF confirm = LEDGF/p75-dependent HIV-1 integration inhibition, confirmation; inhibition, % at 3.7 µM; actives 36% (n = 2,000); TR-FRET LEDGF/p75-dependent HIV-1 integration, biochemical; shares compounds with LEDGF integ inh; in the data active means inhibition above about 14%
The depositor's hits bear a star; i = inactive; . = no result given.

SMILES | UHRF1 MBD2 ctr | MBD2 inh | LEDGF integ inh | PLCg1 inh | PLC-beta3 inh | IN multimer act | TRFRET interf | IN-LEDGF confirm
CC(=O)Nc1cccc(C(C)C2=CCCCC2)c1 (stereo not drawn) | 1.9 | -2.8 | 3.7 | -1.1 | 2.9 | . | . | .
O=C(OCc1ccccc1)[C@H](Cc1ccccc1)NC(=O)[C@@H]1CC=C[C@@H]2CCN(Cc3ccc(Cl)cc3)C(=O)[C@@H]21 | -2.8 | -7.2 | 1.5 | 0.1 | -1.0 | . | . | .
COC(=O)[C@H](CC(C)C)N1Cc2nnn(Cc3ccc(C)cc3)c2-c2cc(F)ccc2S1(=O)=O | 0.8 | -7.5 | 5.9 | 6.4 | 0.2 | . | . | .
O=C(Nc1ccc(F)cc1)Nc1c(-c2ccccc2)nc2ncccn12 | 5.4 | -3.6 | -1.5 | -440.2 | i | . | . | .
Cc1ccc(NC(=O)C2CCN(c3nnc(-n4cccc4)s3)CC2)cc1C | -0.4 | -1.0 | 7.6 | 7.3 | 2.6 | . | . | .
CCCCCC(=O)NC1CCCCN(Cc2cccc(Cl)c2)C1=O (stereo not drawn) | 2.4 | -6.4 | 4.1 | 4.0 | 3.0 | . | . | .
O=C(Nc1ccccc1)C1CCN(C(=O)c2ccc([N+](=O)[O-])cc2)CC1 | -0.3 | -0.1 | 5.7 | 1.2 | 3.1 | . | . | .
Cc1ccc(N(C)C(=O)CCS(=O)(=O)c2ccc3c(c2)oc(=O)n3C)cc1 | -2.3 | -1.4 | -2.2 | -2.4 | -2.5 | . | . | .
CC(=O)N1CCC(N2CCN(c3ccccc3F)CC2)CC1 | 5.6 | 3.5 | 40.5* | -1.1 | -0.1 | 1.1 | -5.5 | -3.2
CC1(OC(=O)CCc2ccccc2)C(=O)C=C2C=C3CCCN3C=C2C1=O (stereo not drawn) | 6.8 | -3.0 | 20.2* | -7.5 | -9.6 | 0.6 | -2.9 | 22.7*
O=C(NCc1ccncc1)C1CCN(S(=O)(=O)c2cc(Cl)ccc2Cl)CC1 | 0.6 | -0.8 | 20.5* | 3.1 | 1.4 | 0.1 | -0.5 | -7.7
Cc1cc(Cl)cc(C)c1OCCCCN1CCOCC1 | -0.6 | -5.4 | 15.0* | 0.2 | -2.0 | -0.8 | 3.9 | 2.5
c1ccc(-c2cccc(CNc3nc(-c4ccccn4)nnc3-c3ccccc3)c2)cc1 | -0.4 | -0.2 | 0.9 | 2.8 | 2.9 | . | . | .
O=C(C(=O)N1CCC(CNC(=O)C2COc3ccccc3O2)CC1)c1cccs1 (stereo not drawn) | -0.2 | -0.7 | 20.8* | 0.5 | -3.3 | 5.0 | -24.0 | -0.7
CC1=CC2(O)OCCN(CCO)C2=CC1=O (stereo not drawn) | 10.0 | 2.1 | 31.3* | -1.9 | -1.1 | 3.8 | -19.3 | 14.0*
COc1ccc(-c2ccc(C(=O)Nc3cccc(NS(C)(=O)=O)c3)c3occc23)c(C)c1 | 0.3 | 2.7 | 16.4* | -11.0 | -18.4 | 4.8 | -16.7 | -0.9
CCC(C)NC(=O)C1CCN(S(=O)(=O)c2ccc3[nH]c(=O)oc3c2)CC1 (stereo not drawn) | -0.3 | -6.3 | 6.0 | -0.1 | 3.2 | . | . | .
COC(=O)C[C@H]1CC[C@H]2[C@H](COc3ccc(NS(=O)(=O)c4cccc(F)c4)cc3C(=O)N2C)O1 | 1.2 | -0.2 | -3.5 | 0.8 | 3.9 | . | . | .
Cc1nc2sc(C(c3ccco3)N3CCC(C)CC3)c(O)n2n1 (stereo not drawn) | -2.0 | 2.5 | 13.4* | -10.3 | -12.1 | -2.8 | 14.3 | -2.5
O=C1C(=Cc2ccco2)CCCC1=Cc1ccco1 | 52.2* | 15.2* | 61.5* | -33.0 | -51.8 | 0.6 | -2.3 | 57.9*
O=C(c1ccccc1)N1CCN(S(=O)(=O)c2ccccc2)CC1 | -2.4 | 4.3 | 44.2* | 2.2 | -1.3 | 0.5 | -2.4 | -4.2
Nc1ccc(O)cc1C(=O)OCC(=O)c1ccc(C2CCCCC2)cc1 | -1.9 | 4.8 | 15.0* | -81.2 | -70.5 | 0.0 | 0.1 | -0.3
O=C(O)/C=C/C(=O)N1N=C(c2ccco2)CC1c1ccco1 (stereo not drawn) | 18.0 | 5.7 | 51.3* | -8.0 | -21.9 | -1.4 | 7.3 | 5.2
CC(=O)N[C@H]1C[C@@H]2O[C@H](CO)CC[C@@H]2O[C@@H]1CCc1ccc(-c2ccc(F)cc2)cc1 | 3.7 | 4.5 | 4.4 | 0.8 | -2.9 | . | . | .
C/C(=N\NC(=O)Cc1cccn1C)c1ccco1 | -2.2 | 1.7 | 4.1 | 0.4 | -4.6 | . | . | .
SMILES | UHRF1 MBD2 ctr | MBD2 inh | LEDGF integ inh | PLCg1 inh | PLC-beta3 inh | IN multimer act | TRFRET interf | IN-LEDGF confirm
Cc1cccc(NC(=O)CN2C(=O)N/C(=C\c3ccccc3OCc3ccc(C(=O)O)cc3)C2=O)c1 | 0.9 | 3.3 | 16.5* | -10.4 | -19.5 | -2.8 | 13.9 | 8.4
Nc1cc(N)cc(C(=O)c2ccccc2)c1 | -4.0 | -11.9 | 21.1* | 0.0 | 2.2 | 1.7 | -8.6 | -1.0
CC(C)[C@@H]1OC(=O)[C@@H]2CCCN2C(=O)[C@H](C)OC(=O)[C@H](C)[C@@H](C(C)C)NC(=O)[C@@H]2CCCN2C(=O)[C@H]([C@H](C)Cc2ccccc2)NC(=O)[C@@H]2CCCN2C(=O)[C@@H](C(C)C)N(C)C1=O | 2.3 | 6.4 | -0.9 | -0.8 | 0.6 | . | . | .
N#CC1=C(N)Oc2cc(O)c(C=Nc3ccccc3)cc2C1c1ccccc1 (stereo not drawn) | -1.1 | 2.1 | 20.2* | -37.0 | -54.1 | 2.9 | -14.7 | 19.3*
CC(=O)c1cc(-c2ccccc2)n(CC(=O)NCc2ccccc2Cl)c1C | -3.7 | -6.9 | 1.7 | 2.6 | 2.0 | . | . | .
CCOc1ccc(-n2c(SCC(=O)c3ccc4ccccc4c3)nnc2-c2ccc(OC)cc2)cc1 | 1.4 | -1.4 | 2.0 | 1.1 | 1.4 | . | . | .
NC(=O)CC1Nc2cccc3cccc(c23)NC1=O (stereo not drawn) | -2.0 | -2.3 | 18.7* | -18.3 | -21.4 | 35.3* | -125.7 | 31.5*
Cc1ccc(-n2c(SCC(=O)Nc3ccccc3-c3ccccc3)nnc2-c2ccco2)cc1 | 0.2 | 1.6 | 0.4 | 2.9 | 2.1 | . | . | .
C[n+]1c2cc(N)ccc2cc2ccc(N)cc21 | -321.6 | -0.1 | 40.5* | i | i | 19.5* | -69.5 | 45.2*
Clc1cccc(Oc2cnns2)c1Cl | 3.2 | 1.0 | 16.9* | 4.7 | -8.9 | 2.0 | -7.0 | -4.8
Cc1noc(/C=C/N(C)C)c1S(=O)(=O)N1CCC(C(=O)O)CC1 | 2.6 | -0.9 | 17.2* | -16.8 | -13.4 | -1.5 | 7.4 | 2.3
CCn1c(Cc2cccs2)nnc1SCC(=O)Nc1ccccc1-c1ccccc1 | 2.1 | 0.9 | 1.6 | 2.6 | 2.5 | . | . | .
COC(=O)c1ccc(CN2C(=O)NC(CC(C)C)C2=O)cc1 (stereo not drawn) | 24.5* | 0.8 | 61.2* | -0.1 | -4.0 | -1.3 | 4.5 | -4.2
